The entries come from a sample that favours hits as a whole.
Tb PYK inh: inhibitors of Trypanosoma brucei pyruvate kinase. Potency, µM (highest dose often 76.8 µM), without a hit: at the top dose activity, negative = inhibition, usual class: inhibitors. TbPYK enzyme, Kinase-Glo Plus ATP luminescence, 45 min. hit rate 0.12% among 410,000. AID 624173; further: potency means the concentration at half of the fitted maximal effect; on the % scale 0 is the no-effect control and ±100 the full control effect; nearly all actives have a fitted effect of over 50% in size
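TbPYK + substrate in 50 mM TEA pH 7.2, 100 mM KCl, 10 mM MgCl2, 0.05% BSA, 0.01% Tween-20; cpd pinned; ADP 130 uM final; 45 min RT; Kinase-Glo Plus 10 min; luminescence endpoint.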
Shiga toxin inh: blocks Shiga toxin action in Vero cells | Vero cells, Shiga toxin protein synthesis inhibition reporter | inhibition, % at 38.7 µM | hit rate 9.2% among 290,000; in the data active means inhibition mostly above about 28%, no sharp cut-off; inactive means mostly below about 43%; further: 0% is about no effect
FBPA Giardia inh: inhibitors of Giardia lamblia fructose-1,6-bisphosphate aldolase; purified Giardia FBPA; Potency, µM (highest dose often 59.6 µM), for the others: at the highest dose activity, negative = inhibition, actives largely listed as inhibitors; hit rate 0.71% among 290,000; further: potency means the concentration at half of the fitted maximal effect; on the % scale 0 is the no-effect control and ±100 the full control effect; nearly all actives have a fitted effect of over 55% in size
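40 nM FBPA preincubated 10 min at RT with compound (up to 57.5 uM final), then substrate plus GAPDH/TPI/NAD/arsenate coupling and diaphorase/resazurin added. Fluorescence read after 20 min at RT, 525/598 nm.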
CHX counter: counter-screen hit for Shiga toxin inhibitors, cycloheximide; cell reporter, cycloheximide protein synthesis inhibition counterscreen; max response, %; hit rate 12% among 300,000; AID 2314; in the data active means max response mostly above about 13%, no sharp cut-off; inactive means mostly below about 14%; further: read at 38.3 µM for the half of the compounds with a filed dose; 0% is about no effect
Sm TGR block: S. mansoni TGR enzyme inhibition; Q962Y6; hit rate 3% among 360,000; purified TGR, DTNB reduction, TNB absorbance 405 nm; AID 485364; Potency, µM (series often up to 114 µM), for the others: at the highest dose activity change, negative = inhibition, usual class: inhibitors; further: potency means the concentration at half of the fitted maximal effect; on the % scale 0 is the no-effect control and ±100 the full control effect; nearly all actives have a fitted effect of over 60% in size
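First, TGR (20 nM dispensed) and NADPH were mixed with compound. Second, a 15 min room-temperature incubation followed. Third, further NADPH and then DTNB were added to start the reaction. Finally, TNB absorbance was monitored kinetically.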
LmPK inh: blocks Leishmania mexicana pyruvate kinase activity. hit rate 0.37% among 290,000. Q27686. purified LmPK, Kinase-Glo ATP luminescence, 1 h. Potency, µM (doses to about 57.5 µM), for inactives: top-dose activity change, negative = inhibition, usual class: inhibitors; further: potency means the concentration at half of the fitted maximal effect; on the % scale 0 is the no-effect control and ±100 the full control effect
Target sequence (Q27686 whole entry, looked up): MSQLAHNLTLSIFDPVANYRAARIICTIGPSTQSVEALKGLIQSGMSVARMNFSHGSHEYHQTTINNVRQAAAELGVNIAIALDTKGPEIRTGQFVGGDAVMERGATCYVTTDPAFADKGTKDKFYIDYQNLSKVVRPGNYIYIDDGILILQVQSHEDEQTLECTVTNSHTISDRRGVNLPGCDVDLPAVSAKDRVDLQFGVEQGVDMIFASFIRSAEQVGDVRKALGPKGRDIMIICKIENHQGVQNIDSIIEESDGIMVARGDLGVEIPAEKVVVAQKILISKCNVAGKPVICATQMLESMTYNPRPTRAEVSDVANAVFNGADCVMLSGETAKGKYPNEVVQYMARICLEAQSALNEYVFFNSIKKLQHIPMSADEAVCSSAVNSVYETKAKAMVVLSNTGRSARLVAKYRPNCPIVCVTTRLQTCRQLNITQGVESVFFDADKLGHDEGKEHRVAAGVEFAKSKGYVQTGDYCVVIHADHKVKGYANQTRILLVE
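Kinase-Glo luminescence read after 1 h RT reaction of 0.1 nM LmPK with 0.5 mM PEP and 0.1 mM ADP. Activity scaled between uninhibited and enzyme-free controls.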
Numbers without * were called inactive; ? = inconclusive; · = no result given; + = active, no number; [ ] = another dose, or the depositor's remark. Unless noted, the call rests on the fitted dose curve; in most records, active means well fitted curve in the direction sought with a large enough effect; inconclusive means small, poorly fitted or top-dose-only effect, or another doubt; inactive means no such curve, though single readings can be large; an effect the other way counts as inactive or inconclusive.

SMILES	Tb PYK inh	Shiga toxin inh	FBPA Giardia inh	CHX counter	Sm TGR block	LmPK inh
Cc1c(Cl)cccc1NC(=O)c1cc(-c2cccs2)on1	-1%	·	·	·	0%	·
O=C(Cc1ccccc1F)OCC(=O)N1CCc2ccccc21	6%	97*	-1%	64*	11%	-1%
CCC/C=C1/CCCOC(C(=O)NCCOC)(C(F)(F)F)C1 (configuration not stated)	·	-3	5%	19	·	·
CCCCN(c1ccccc1)S(=O)(=O)c1cc2c3c(c1)C(C)C(=O)N3CCC2 (configuration not stated)	-7%	·	·	·	7%	·
COc1ccc(-c2csc(Nc3ccc(C)cn3)n2)cc1OC	-8%	75*	-6%	34*	·	-2%
O=C(c1ccc(Oc2ccccc2)cc1)C1CCCN(C(=O)c2cnccn2)C1 (configuration not stated)	2%	25	0%	-2	-1%	1%
N=c1cc(C2(O)CCCCC2)n2c(nc3ccccc32)s1	-16%	89*	-17%	48*	6%	-26%
O=C(NCCc1ccc(Cl)cc1)C1CCN(Cc2cc3ccccc3n2Cc2ccccc2)CC1	1%	·	·	·	1%	·
CCN(CC)C(=O)CSc1nc2sc3c(c2c(=O)n1CCCOC)CCC3	-15%	·	8%	-2	-27%	6%
CCCOc1ccc(C2C(C(=O)c3ccco3)=C(O)C(=O)N2CCN2CCOCC2)cc1OC (configuration not stated)	·	38	-25%	1	40µM*	-3%
COc1ccc(C(C)=O)cc1CN1C(=O)NC2(CCCCCCC2)C1=O	1%	-1	5%	5	-3%	-2%
C#CCOCCOCCOCCNc1nc(N2CCN(C(=O)C([C@@H](C)CC)n3cc(C(N)CC(C)C)nn3)CC2)nc(N2CCN(C(=O)[C@H](CCC(=O)O)n3cc(C(N)[C@H](C)CC)nn3)CC2)n1 (some centres not stated)	5%	-9	-6%	1	-25%	0%
Cc1[nH]n(-c2ccccc2)c(=O)c1C=NCc1ccncc1	17%	10	-3%	11	9%	2%
O=C(Nc1ccccc1)N1CCN(c2nc3ccccc3s2)CC1	3%	0	-3%	27*	-7%	3%
O=C(/C=C/c1c(Cl)cccc1Cl)NCc1ccco1	-2%	-8	-1%	13	-8%	-2%
Cc1ccnc(NC(=O)c2c(-c3ccccc3Cl)noc2C)c1	0%	64*	6%	21*	3%	0%
CC(C)=CCC/C(C)=C/CO/N=C1/C[C@@H](O)[C@@H](O)[C@@H]2[C@@H]3C(=O)N([C@@H](C)c4ccccc4)C(=O)[C@H]3CC[C@H]12	·	·	-1%[12.9 µM]	·	·	·
CCOc1cc(CNc2ccc3c(c2)CCC3)ccc1O	-6%	19	-25%	34*	?	-2%
CCOc1ccc(OCc2ccc(C(=O)NN)o2)cc1	-1%	54*	-1%	30*	18%	4%
Cc1nn(-c2ccc(F)cc2)c(Cl)c1/C=N/NC(=O)c1ccc(O)cc1	4%	61*	3%	20*	-3%	4%
O=C(CN1CCCCCCC1)N/N=C/c1ccc([N+](=O)[O-])o1	-1%	2	?	5	14µM*	-2%
O=C(NCCC1=CCCCC1)C(=O)NCC(c1ccco1)N1CCN(c2ccccc2F)CC1 (configuration not stated)	-4%	-6	3%	-3	?	3%
ClC(CCN1CCN(Cc2ccccc2)CC1)c1ccccc1 (configuration not stated)	-4%	·	·	·	·	·
COc1ccc2cc(C(=O)NCc3ccccc3)c(=O)oc2c1	4%	43*	4%	13*	6%	-3%
COc1cc(/C=N/Nc2nc3ccccc3s2)ccc1OC(=O)c1ccccc1F	-1%	+	-4%	43*	3%	-7%
SMILES	Tb PYK inh	Shiga toxin inh	FBPA Giardia inh	CHX counter	Sm TGR block	LmPK inh
Brc1ccc(N/N=C(/N=Nc2nn[nH]n2)c2ccccc2)cc1	-18%	53	?	19*	0%	?
COC(=O)N1CCC[C@@]2(CCN(C(=O)Nc3ccccc3)C2)C1	6%	·	-1%	·	·	·
Cc1nn(-c2ccc(Cl)cc2)c(Cl)c1/C=N/NC(=O)c1ccc(NS(=O)(=O)c2cccs2)cc1	-21%	·	·	·	·	·
COc1ccccc1-c1noc(-c2cccs2)n1	2%	111*	8%	44*	8%	?
Cc1ccc2nc(-c3cccc(NC(=O)c4ccc(Br)o4)c3)oc2c1	-2%	·	·	·	-18%	·
CSc1ccccc1NC(=O)NCCCl	0%	-6	-15%	8	-1%	3%
O=C(c1cc(-c2ccc3c(c2)OCO3)on1)N1CCN(c2ccc(F)cc2)CC1	3%	8	3%	9	2%	3%
CC(=O)NCCNc1ncncc1-c1ccc(N(C)C)cc1	·	·	-16%	·	·	·
CCc1ccc(NS(=O)(=O)c2ccc3[nH]cc(C(=O)N4CCc5ccccc54)c(=O)c3c2)cc1	-4%	25*	13%	35*	-2%	2%
O=C(NCc1ccc(F)cc1)C1CCN(S(=O)(=O)c2ccc(Br)s2)CC1	-2%	37*	5%	15*	-4%	2%
